Measured values from PubChem BioAssay.
Activity calls are given as the source filed them.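 Rule for the calls, unless noted: active = fluorescence slope after compound addition differing from the mean of all screened samples at 99.7% confidence, in either direction; inactive = the rest.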

What was measured:
[1] = inhibitors of TNFa-induced NFkB p65 translocation, primary screen, imaging, HUVEC, MLSMR starter and 10KST1 sets (AID 438;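 active = inhibition above 20% together with a positive visual image hit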;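 note: compound added about 3h40 before a 20 min TNFalpha stimulation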;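 for inhibition: signal is the nuclear over cytoplasmic p65 intensity ratio per well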); conditions: HUVEC TNFa-induced p65 nuclear translocation; cell count: measured here: nuclei count (cytotoxicity indicator), at 2.08 µM; inhibition: at 2 µM, stronger effect = higher value, 0% TNFa-plus-vehicle, 100% no-TNFa wells
[2] = inhibitors of mutant huntingtin aggregation, primary screen, imaging, exon1htt(103Q)mCFP cells, high-content imaging (AID 483;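 active = visual image review flags a hit and inhibition of aggregation exceeds 20%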;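 note: compound exposure lasted 3 days before fixation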;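 for nuclei count: percent of the per-plate median nuclei count of sample wells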); conditions: exon1htt(103Q)mCFP cell line, aggregate imaging, at 2 µM; inhibition of aggregation: stronger effect = higher value; nuclei count: measured here: cell count, toxicity
[3] = inhibitors of E-selectin induction by TNFa, primary screen, imaging, HUVEC, immunofluorescence, MLSMR starter and 10KST1 sets (AID 487;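 active = visually confirmed hit in the image check and inhibition above 20%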;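 for inhibition: signal is fraction of cell area covered by stained E-selectin grains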;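 for nuclei count: 100% = median nuclei count of all wells on the same plate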); conditions: HUVEC TNFalpha-induced E-selectin immunofluorescence imaging, at 2 µM; inhibition: stronger effect = higher value; nuclei count: measured here: cell number, toxicity
[4] = target: Voltage-gated potassium channel subunit beta-2 (Rattus norvegicus) (UniProt P62483); test: KvBeta enzyme negative modulators, primary screen, biochemical, NADPH fluorescence (AID 622;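 active = fluorescence slope higher than the sample average by over 3 SD, cut at about -0.22 in these data, passing the limit was not always enough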;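 note: slope of raw intensity against log time taken from 70 to 1610 s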); conditions: recombinant KvBeta, 4-cyanobenzaldehyde reduction, at 10 µM, stronger effect = higher value
Chain of Voltage-gated potassium channel subunit beta-2 (Rattus norvegicus) (P62483 whole entry, looked up): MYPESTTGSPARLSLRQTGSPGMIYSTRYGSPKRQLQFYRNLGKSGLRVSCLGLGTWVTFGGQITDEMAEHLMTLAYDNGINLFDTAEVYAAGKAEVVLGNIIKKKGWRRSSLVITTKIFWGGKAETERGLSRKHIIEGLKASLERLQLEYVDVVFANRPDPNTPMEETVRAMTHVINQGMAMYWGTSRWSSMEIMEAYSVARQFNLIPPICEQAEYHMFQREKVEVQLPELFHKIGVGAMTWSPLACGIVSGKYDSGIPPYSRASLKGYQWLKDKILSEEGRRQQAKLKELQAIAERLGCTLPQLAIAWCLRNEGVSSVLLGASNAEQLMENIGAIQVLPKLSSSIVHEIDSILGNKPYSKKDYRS

[5] = target: Voltage-gated potassium channel subunit beta-2 (Rattus norvegicus) (UniProt P62483); test: KvBeta positive modulators, primary screen, biochemical, NADPH fluorescence (AID 623;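 active = NADPH fluorescence slope more negative than the mean of all samples by about 3 SD, 99.7% confidence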;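 note: fluorescence intensity change per second fitted from 20 to 320 s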); conditions: Recombinant KvBeta, NADPH fluorescence decrease slope, 10 min; at 10 µM; stronger effect = lower value
[6] = target: Alpha-2C adrenergic receptor (Homo sapiens) (UniProt P18825); test: modulators of alpha2C/GIRK thallium flux, primary screen, cell-based, HEK293 alpha2C/GIRK1/2 (AID 624); conditions: thallium flux BTC fluorescence, at 10 µM, actives lie on both sides;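 note: slope of fluorescence ratio to pre-addition baseline per second over 15 to 24 s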
Chain of Alpha-2C adrenergic receptor (Homo sapiens) (P18825 whole entry, looked up): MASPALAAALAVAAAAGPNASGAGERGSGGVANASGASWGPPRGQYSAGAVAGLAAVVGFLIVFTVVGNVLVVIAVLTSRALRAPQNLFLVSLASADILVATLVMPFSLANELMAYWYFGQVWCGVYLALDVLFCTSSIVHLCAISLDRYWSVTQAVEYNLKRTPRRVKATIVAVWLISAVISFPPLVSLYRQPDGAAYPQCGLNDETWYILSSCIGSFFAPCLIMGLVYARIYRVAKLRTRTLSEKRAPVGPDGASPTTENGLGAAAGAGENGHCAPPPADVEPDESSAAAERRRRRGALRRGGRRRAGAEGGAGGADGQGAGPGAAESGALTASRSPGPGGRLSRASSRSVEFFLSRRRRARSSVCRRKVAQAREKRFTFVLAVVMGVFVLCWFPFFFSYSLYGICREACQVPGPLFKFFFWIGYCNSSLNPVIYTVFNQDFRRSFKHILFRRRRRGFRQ

[7] = inhibitors of Sendai virus-induced IRF3 signaling, primary screen, TLR/RLR signaling modifier project, cell-based, Sendai virus stimulus, luciferase, 10K MLSCN set (AID 602276;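 active = inhibition at or above 50% at 10 µM; inactive = inhibition below 50%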;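 note: firefly luciferase from ISG56 promoter only with Renilla not read in this screen; 0% = Sendai virus plus DMSO and 100% = medium plus DMSO without virus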); conditions: HEK293 RL24 IRF3 luciferase reporter, at 10 µM, stronger effect = higher value
[8] = inhibitors of poly I:C-induced TLR3 signaling, primary screen, cell-based, poly I:C stimulus, luciferase, 10K MLSCN set (AID 602277;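 active = inhibition of the reporter signal at or above 50%; inactive = inhibition below 50%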); conditions: HEK293-TLR3 RL24 IRF3 luciferase reporter, at 10 µM, stronger effect = higher value

Row | Compound | cell count [1] | inhibition [1] | inhibition of aggregation [2] | nuclei count [2] | inhibition [3] | nuclei count [3] | fluorescence slope [4] | NADPH fluorescence slope [5] | slope [6] | inhibition [7] | inhibition [8]
1 | Cc1ccc(-c2noc(CCC(=O)NCC3CCN(Cc4cccc(C)c4)CC3)n2)cc1 | 400 | 1.5% (inactive) | 7.8% (inactive) | 88.4% | 17% (inactive) | 89.5% | -0.401 (inactive) | -4.7e-05 (inactive) | 0.0033 (inactive) | 25.8% (inactive) | 28.9% (inactive)
2 | Cc1cc(NS(=O)(=O)c2ccc(NC(=O)Nc3ccc4c(c3)OCO4)cc2)no1 | 599 | -10.7% (inactive) | -12.8% (inactive) | 108% | -96.1% (inactive) | 112% | -0.393 (inactive) | -5.2e-05 (inactive) | 0.00596 (inactive) | -9.3% (inactive) | -20.7% (inactive)
3 | O=C(NCc1ccc(F)cc1)C1CCN(C(=O)NCc2ccccc2)CC1 | 643 | -3.5% (inactive) | 2.3% (inactive) | 110% | -18.5% (inactive) | 106% | -0.448 (inactive) | -4.9e-05 (inactive) | 0.00381 (inactive) | 5.76% (inactive) | 32.5% (inactive)
4 | c1ccc(CNc2ncnc3ccccc23)cc1 | 537 | -12.4% (inactive) | -8.7% (inactive) | 70.8% | -32.1% (inactive) | 107% | -0.408 (inactive) | -4.8e-05 (inactive) | 0.00588 (inactive) | -14.3% (inactive) | -78% (inactive)
5 | CCOC(=O)CSc1nnc(Cn2c(=O)sc3ccccc32)n1C | 475 | -8.3% (inactive) | 20.2% (inactive) | 106% | -24.8% (inactive) | 114% | -0.576 (inactive) | -4.8e-05 (inactive) | 0.00614 (inactive) | 8.16% (inactive) | 33.4% (inactive)
6 | CCCN1CCN(CCCNC(=O)Cn2ncc3c4ccccc4n(C)c3c2=O)CC1 | 509 | -3% (inactive) | -2.1% (inactive) | 101% | -61.4% (inactive) | 110% | -0.615 (inactive) | 2.2e-07 (inactive) | 0.00665 (inactive) | -2.18% (inactive) | 34.8% (inactive)
7 | Cc1nnc2n(-c3ccc(Cl)cc3)c(=O)c3c4c(sc3n12)CN(C)CC4 | 386 | -5.7% (inactive) | 8.9% (inactive) | 93.3% | 22% (inactive) | 89.5% | -0.477 (inactive) | -0.000149 (inactive) | 0.00624 (inactive) | -17.3% (inactive) | -5.51% (inactive)
8 | O=C(NCCSc1c[nH]c2ccccc12)c1ccc(Br)o1 | 564 | 3.9% (inactive) | -4.5% (inactive) | 114% | -35.7% (inactive) | 113% | -0.559 (inactive) | -4.4e-05 (inactive) | 0.00687 (inactive) | 6.55% (inactive) | -6.47% (inactive)
9 | CC/C(O)=C(/C#N)c1nnc2n1CCCCC2 | 446 | 3.6% (inactive) | -9.6% (inactive) | 115% | 47.8% (inactive) | 86.1% | -0.608 (inactive) | -2e-05 (inactive) | 0.00604 (inactive) | 7.71% (inactive) | 11.5% (inactive)
10 | CC(=O)OCC1OC(c2ccccc2)C(OC(C)=O)C(OC(C)=O)C1OC(C)=O (stereo not given) | 274 | -5% (inactive) | 15.4% (inactive) | 59.7% | -26.4% (inactive) | 106% | -0.351 (inactive) | -2.1e-05 (inactive) | 0.00646 (inactive) | 6.22% (inactive) | 34.3% (inactive)
11 | O=C(Nc1ccc2c(c1)OCO2)C(c1ccc(Cl)cc1)N1CCN(C(=O)c2ccco2)CC1 (stereo not given) | 359 | -2.1% (inactive) | -23.2% (inactive) | 102% | -43.9% (inactive) | 110% | -0.47 (inactive) | -3.7e-05 (inactive) | 0.00661 (inactive) | 20.6% (inactive) | 28.1% (inactive)
12 | CCCC(=O)Nc1ccccc1-c1nnn(CC(=O)Nc2ccc(OC)cc2)n1 | 674 | 21.5% (inactive) | -11.7% (inactive) | 115% | -36.7% (inactive) | 83.3% | -0.36 (inactive) | 1e-05 (inactive) | 0.0062 (inactive) | 14.1% (inactive) | 13.7% (inactive)
13 | CCc1ccccc1NC(=O)CCc1nc(-c2ccc(C)cc2)no1 | 415 | -1% (inactive) | -4% (inactive) | 103% | 14.1% (inactive) | 86.3% | -0.299 (inactive) | 1.2e-05 (inactive) | 0.00374 (inactive) | 14.1% (inactive) | 47.2% (inactive)
14 | COc1cc2c(cc1OC)-c1cc(Nc3ccc4c(c3)OCCO4)nc(=O)n1CC2 | 649 | -6.9% (inactive) | 0.9% (inactive) | 104% | 5.7% (inactive) | 128% | -0.41 (inactive) | -5.2e-06 (inactive) | 0.00445 (inactive) | 41.3% (inactive) | 44.1% (inactive)
15 | COc1ccc(C(=O)NCc2nnc(SCC(=O)Nc3cc(C)cc(C)c3)o2)cc1OC | 611 | -14.4% (inactive) | 14% (inactive) | 76.5% | -100% (inactive) | 115% | -0.272 (inactive) | -1e-05 (inactive) | 0.00582 (inactive) | 9% (inactive) | 9.85% (inactive)
16 | O=C(CCCOc1ccccc1)N1CCN(c2ccccn2)CC1 | 232 | -4.8% (inactive) | 15.3% (inactive) | 53.2% | -18.6% (inactive) | 78% | -0.487 (inactive) | -3.3e-07 (inactive) | 0.00525 (inactive) | 2.47% (inactive) | -54.1% (inactive)
17 | c1ccc(-c2oc3ncnc(NCCN4CCOCC4)c3c2-c2ccccc2)cc1 | 365 | -11.4% (inactive) | -1.8% (inactive) | 102% | -121% (inactive) | 106% | -0.512 (inactive) | -8.4e-05 (inactive) | 0.00536 (inactive) | 13.9% (inactive) | 16% (inactive)
18 | O=C(CSc1nc(-c2ccccc2)cs1)NCc1ccco1 | 200 | -1.3% (inactive) | 0.4% (inactive) | 54.4% | -32.4% (inactive) | 106% | -0.511 (inactive) | -3.4e-05 (inactive) | 0.00584 (inactive) | -27.5% (inactive) | -55.9% (inactive)
19 | Cc1ccc(S(=O)(=O)NC(C)C(=O)Nc2ccc(C(N)=O)cc2)cc1 (stereo not given) | 707 | 1.6% (inactive) | 1.1% (inactive) | 77.4% | -22.5% (inactive) | 105% | -0.521 (inactive) | 1.6e-05 (inactive) | 0.0049 (inactive) | -2.81% (inactive) | 2.56% (inactive)
20 | COc1ccc(S(=O)(=O)NC(C)C(=O)Nc2cccc(C(C)=O)c2)cc1 (stereo not given) | 255 | 2.4% (inactive) | 14.5% (inactive) | 97.3% | -2.9% (inactive) | 62.6% | -0.402 (inactive) | -2.7e-05 (inactive) | 0.00498 (inactive) | 14.3% (inactive) | 15.3% (inactive)
21 | COc1cccc(C2=NOC(C(=O)N3CCN(c4ccccc4)CC3)C2)c1OC (stereo not given) | 471 | 15% (inactive) | 6.5% (inactive) | 113% | 8% (inactive) | 99.4% | -0.536 (inactive) | -8.8e-06 (inactive) | 0.00606 (inactive) | 19% (inactive) | 6.35% (inactive)
22 | Cc1ccc2nsnc2c1S(=O)(=O)N(Cc1cc2cccc(C)c2[nH]c1=O)CC1CCCO1 (stereo not given) | 641 | 2.6% (inactive) | 6.3% (inactive) | 108% | 42.1% (inactive) | 92.6% | -0.578 (inactive) | -6.5e-05 (inactive) | 0.00367 (inactive) | 32.9% (inactive) | 18.9% (inactive)
23 | CCOc1ccc(C(=O)N2CCN(c3ccccc3)CC2)cc1OCC | 196 | -16.9% (inactive) | 20.3% (inactive) | 97.1% | -17.5% (inactive) | 100% | -0.561 (inactive) | 9.3e-05 (inactive) | 0.00618 (inactive) | 16% (inactive) | 9.44% (inactive)
24 | CCOC(=O)c1cnn(-c2cc(C)c3cc(C)cc(C)c3n2)c1N | 494 | 9% (inactive) | -9.8% (inactive) | 110% |  | 152% | -0.545 (inactive) | 2e-05 (inactive) | 0.00906 (inactive) | -17.1% (inactive) | -21.2% (inactive)
25 | O=C(CSc1nnc(NC(=O)C2CCC2)s1)NC1CC1 | 488 | 0.8% (inactive) | -8.1% (inactive) | 66.2% | -90.7% (inactive) | 106% | -0.313 (inactive) | -4.2e-05 (inactive) | 0.00536 (inactive) | 0.495% (inactive) | -3.07% (inactive)
26 | CN(C)/C=C1\N=C(c2ccc3c(c2)OCO3)OC1=O | 462 | 15.8% (inactive) | -17.4% (inactive) | 104% | 46.5% (inactive) | 108% | -0.451 (inactive) | 1.5e-05 (inactive) | 0.0038 (inactive) | -20.5% (inactive) | -55.4% (inactive)
